# Article PMC5540273 (PLoS ONE, 2017)
# Tests used:
# Conditions in all cases: concentration: 1 μM, replicates: in singlicate; n = 1
# BMX = test system: BMX
# BRAF = test system: BRAF
# BRK = test system: T1, BRK
# T1 construct: gene PTK6
# BRSK1 = test system: BRSK1
# BRSK2 = test system: BRSK2
# BTK = test system: BTK
# BUB1 = test system: BUB1
# CAMK1B = test system: CAMK1B
# CAMK1D = test system: CAMK1D
# CAMK1G = test system: CAMK1G
# 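Further: KINOMEscan kinase panel screen.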
Structure (SMILES),%Inh (BMX),%Inh (BRAF),%Inh (BRK),%Inh (BRSK1),%Inh (BRSK2),%Inh (BTK),%Inh (BUB1),%Inh (CAMK1B),%Inh (CAMK1D),%Inh (CAMK1G)
CNC(=O)c1ccccc1Nc1nc(Nc2ccc(N3CCOCC3)cc2)ncc1Cl.Cl [GSK1576028],91.4%,72%,94.6%,78%,92.4%,96.9%,96.7%,39%,54%,30%
Cl.c1ccc(-c2ccc3c(Nc4ccc5[nH]ccc5c4)ccnc3c2)nc1 [GW440138],5%,0%,28%,0%,0%,0%,64%,11%,0%,0%
COc1cccc(C(=O)Nc2cccc(Oc3ccc4nc(NC(=O)C5CC5)cn4n3)c2)c1,77%,96.5%,21%,4%,0%,9%,0%,0%,17%,21%
Cl.c1ccc(-c2ccc3c(Nc4ccc5[nH]ncc5c4)ccnc3c2)nc1 [GW440137],0%,7%,20%,0%,2%,0%,47%,36%,18%,5%
COc1cc(Nc2nccc(-c3c(-c4cccc(NC(=O)c5c(F)cccc5F)c4)nn4ccccc34)n2)cc(OC)c1OC [GSK323521],7%,9%,57%,8%,13%,1%,3%,0%,21%,31%
Cn1cc(-c2[nH]c3cc(NC(=O)[C@H](N)C4CCCCC4)cc4c3c2C=NNC4=O)cn1,13%,39%,14%,31%,61%,94.2%,100%,87%,90.4%,0%
C[C@@H]1CC[C@@H](C(=O)Nc2ccccc2)CN1c1cc(-c2ccc3c(N)n[nH]c3c2)nc(N)n1 [GSK2286062],24%,0%,3%,0%,0%,0%,16%,0%,23%,6%
O=C(Nc1cccc(-c2nn3ccccc3c2-c2ccnc(Nc3cccc(C(F)(F)F)c3)n2)c1)c1c(F)cccc1F [GSK292658],52%,43%,41%,0%,0%,50%,45%,33%,0%,0%
COc1cc(Nc2nccc(-c3c(-c4cccc(NC(=O)c5c(F)cccc5F)c4)nn4ncccc34)n2)cc(OC)c1OC [GSK327238],91.4%,96%,97.6%,0%,40%,94%,54%,0%,13%,3%
CC(C)(C)c1ccc2nccc(Nc3cccc(O)c3)c2c1 [GW856795],0%,41%,51%,0%,11%,43%,24%,68%,13%,0%
